# According to PubChem BioAssay AID1851 (National Center for Advancing Translational Sciences (NCATS), 2009):
# Among all 16,000 compounds or so, about 5,800 (36%) were called active. Not shown: some 23% with an inconclusive outcome. The list shows a part of the results. Unmarked numbers belong to inactive results. Calls follow the shape of the dose curve; as a rule, active = well fitted curve in the direction sought with a large enough effect; inconclusive = small, poorly fitted or top-dose-only effect, or effect the other way; inactive = no such curve, though single readings can be large or run the other way.
# Molecular target: Cytochrome P450 2C19 (Homo sapiens) (UniProt P33261)
# Test: Cytochrome panel assay with activity outcomes
# Conditions: recombinant CYP, pro-luciferin dealkylation, luminescence, p450-cyp2c19; series mostly up to 57.1 µM; activity, negative = inhibition: at the top concentration
# % is scaled to controls: 0 for no effect and ±100 for the full control effect.
# Cytochrome P450 2C19 (Homo sapiens), sequence (P33261 whole entry, looked up): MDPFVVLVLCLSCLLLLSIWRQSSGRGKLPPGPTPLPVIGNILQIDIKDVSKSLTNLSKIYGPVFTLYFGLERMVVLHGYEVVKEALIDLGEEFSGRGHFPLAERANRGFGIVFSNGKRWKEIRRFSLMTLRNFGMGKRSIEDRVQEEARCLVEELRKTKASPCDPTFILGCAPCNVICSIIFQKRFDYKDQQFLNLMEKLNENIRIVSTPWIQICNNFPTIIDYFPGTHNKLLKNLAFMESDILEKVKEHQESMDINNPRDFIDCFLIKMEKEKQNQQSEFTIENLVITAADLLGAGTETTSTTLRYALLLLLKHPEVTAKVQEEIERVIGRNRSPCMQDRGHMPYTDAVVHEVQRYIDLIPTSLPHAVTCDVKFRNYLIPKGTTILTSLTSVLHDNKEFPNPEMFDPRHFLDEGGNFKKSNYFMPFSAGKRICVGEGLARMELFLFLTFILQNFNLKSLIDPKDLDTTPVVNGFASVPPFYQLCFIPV
Structure (SMILES),AC50,"activity, negative = inhibition"
Cc1noc(C)c1-c1nc(NCc2cccs2)c2ccccc2n1,–,-38.6%
CCn1c(-c2ccccc2Cl)nn(CC(=O)Nc2ccc(OC)cc2)c1=S,3.55 µM (active),–
Cc1ccc(/C=C2\Sc3ccccc3C2=O)s1,1.26 µM (active),–
Cc1[nH]n2c(=O)c3c(nc2c1-c1cccc2ccccc12)CCC3,8.91 µM (active),–
CCc1ccc(N2CC(C(=O)NC3=NCCS3)CC2=O)cc1 (stereo unspecified),15.8 µM (active),–
CCOCC(=O)Nc1cc(-c2cn3cccnc3n2)ccc1C,–,29.5%
COc1ccc(NC(=O)N2CCC3(CC2)CCN(C(=O)c2cnccn2)CC3)cc1,25.1 µM (active),–
CCn1c(CCCc2nc3c([nH]2)c(=O)n(C)c(=O)n3C)nc2c1c(=O)n(C)c(=O)n2C,–,2.28% [at 11.4 µM]
c1ccc(-c2ccccn2)nc1,–,-25.4%
CC(C)CO/N=C1/C[C@@H](O)[C@@H](O)[C@@H]2[C@@H]3C(=O)N([C@@H](C)c4ccccc4)C(=O)[C@H]3CC[C@H]12,–,-12.9% [at 11.4 µM]
O=C(NC(=S)Nc1cccc(Cl)c1N1CCCCC1)c1cccs1,2.51 µM (active),–
CN(C)c1ncc2nc(-c3ccc(Cl)cc3)c(=O)n(Cc3cccs3)c2n1,–,34.8%
CN1Cc2c(C(=O)OC(C)(C)C)ncn2-c2ccsc2C1=O,1.26 µM (active),–
CCN(c1nc(N)c(C(=O)N=C(N)N)nc1Cl)C(C)C,–,-25.6%
O=C(O)c1nn(-c2ccccc2-c2n[nH]c(=O)[nH]c2=O)c(=O)[nH]c1=O,–,20.9% [at 11.4 µM]
Cc1ccc(CNC(=O)Cn2cncn2)cc1,7.94 µM (active),–
Cc1ccc(OCC(=O)Nn2cnc3ccccc32)cc1,20 µM (active),–
Cc1cccc(CNc2nc(-c3ccc4c(c3)OCO4)nc3ccccc23)c1,3.16 µM (active),–
COC(=O)[C@H](C)NC(=O)[C@@H](C)CO,–,35.5% [at 11.4 µM]
CC(C)[C@H](N)c1nnc(SC/C=C/c2ccccc2)o1,2 µM (active),–
O=C(COC(=O)c1cccc(S(=O)(=O)N2CCOCC2)c1)Nc1nc(-c2ccccc2Cl)cs1,3.98 µM (active),–
N/C(=N\O)c1cn([C@@H]2O[C@@H](CO)[C@H](O)[C@@H]2O)c2ncnc(NO)c12,–,14.4% [at 11.4 µM]
Cc1cc(Cl)ccc1OCCCC(=O)N1CCN(C)CC1,5.62 µM (active),–

Structure (SMILES),AC50,"activity, negative = inhibition"
COC(=O)c1cc2c(ccn2-c2ccc(F)cc2)n1C(C)C,2 µM (active),–
Cc1cccc(NC(=O)CSc2nc(-c3ccccc3)c(C#N)c(=O)[nH]2)c1C,14.1 µM (active),–
O=C(/C=C\NCC(=O)c1ccccc1)c1ccc(F)cc1,2 µM (active),–
CCNc1ncc2nc(-c3cc(F)cc(F)c3)c(=O)n(C[C@H]3CCCO3)c2n1,–,-29.6%
COc1ccccc1NC(=O)C(C/C=C(\C)Cl)C(C)=O (stereo unspecified),3.55 µM (active),–
CCCSc1nc(C)cc(C)c1C(N)=O,–,-5.23%
NC[C@@H]1O[C@H](C23CC4CC(CC(C4)C2)C3)Cc2c1ccc(O)c2O,–,-13.6%
CCOc1c2ccc(C(=O)NCc3ccc4c(c3)OCO4)cc2nn1CC,31.6 µM (active),–
N#Cc1c(N)nc2c(c1-c1cccc(O)c1)CCCCCC2,7.08 µM (active),–
O=C(Nc1ccc(F)cc1)c1cc(S(=O)(=O)N2CCCCC2)cs1,22.4 µM (active),–
N#Cc1cccc(-c2nc(NCc3cccs3)c3ccccc3n2)c1,–,-23.1%
CCCOc1ccccc1C1CC(=O)NC(C)=C1C(=O)OCC(C)C (stereo unspecified),1.41 µM (active),–
C=CC[C@H](N)C(=O)O,–,16.6%
Cc1ccc(S(=O)(=O)N(CC(=O)N2CCN(c3ccc(F)cc3)CC2)C2CCCCC2)cc1,2.82 µM (active),–
CC1=NN(c2ccc(F)cc2)C(=O)C1C(c1cccc(O)c1)c1c(C)[nH]n(-c2ccc(F)cc2)c1=O (stereo unspecified),17.8 µM (active),–
CCNc1ncc2nc(CCc3ccccc3)c(=O)n(Cc3ccc(F)cc3)c2n1,–,-33.5%
O=S(=O)(O)[C@@H](c1ccccc1)[C@@H](O)c1ccccc1,–,3.73% [at 11.4 µM]
CCN(CC)CCC[C@H](C)Nc1c2ccc(Cl)cc2nc2ccc(OC)cc12,–,18.9%
CC(=O)OC[C@@H]1O[C@H](C/C=N\O[C@@H](C)c2cc(-c3c(C)cc(C)cc3C)no2)C=C[C@@H]1OC(C)=O,–,-35.1% [at 11.4 µM]
O=C(c1cc(C(F)(F)F)cc(C(F)(F)F)c1)N1CCC2(CC1)CN(Cc1ccccc1)C2,–,23.7%
Cc1nc(NCc2ccco2)c2c3c(sc2n1)CCC3,10 µM (active),–
N[C@@H](Cc1cnc[nH]1)C(=O)O,–,36.4%
O=C(Nc1ccc(-c2cn3ccccc3n2)cc1)c1cc(Br)ccc1O,–,-1.2% [at 11.4 µM]
